The supplement of paper PMC13380429

Test system: Vero E6 infected with SARS-CoV-2
Assay: inhibition of SARS-CoV-2 cytopathic effect; higher = more antiviral protection, active = above 15
Conditions: 48 h

Row | Compound | inhibition of SARS-CoV-2 cytopathic effect (1 nM) | inhibition of SARS-CoV-2 cytopathic effect (8.33 nM) | inhibition of SARS-CoV-2 cytopathic effect (100 nM) | inhibition of SARS-CoV-2 cytopathic effect (833.33 nM) | inhibition of SARS-CoV-2 cytopathic effect (10000 nM)
1 | CCCC(CCC)C(=O)NCC(N)=O [valrocemide] | 0.41% (inactive) | 1.83% (inactive) | 2.6% (inactive) | 0.66% (inactive) | 3.56% (inactive)
2 | Oc1cccc(-c2nc(N3CCOCC3)c3oc4ncccc4c3n2)c1 | -0.17% (inactive) | 0.46% (inactive) | -0.59% (inactive) | -6.22% (inactive) | -7.96% (inactive)
3 | COc1cc(SC)ccc1C(=O)N1CCC(Cc2ccccc2)CC1 | 4.96% (inactive) | 7.9% (inactive) | 8.76% (inactive) | 9.01% (inactive) | 7.35% (inactive)
4 | C[C@]12C=CC(=O)C=C1CC[C@@H]1[C@@H]2CC[C@]2(C)OC(=O)CC[C@@H]12 [Testolactone] | -1.05% (inactive) | -0.81% (inactive) | -0.43% (inactive) | -1.59% (inactive) | 11.2% (inactive)
5 | Cc1nnc(C[C@@H]2C=C(c3ccc(Cl)cc3)c3ccccc3-n3c(C)nnc32)o1 | 1.71% (inactive) | 0.46% (inactive) | 2.65% (inactive) | -4.91% (inactive) | -11.7% (inactive)
6 | COc1cccc(Nc2c(C(N)=O)cnc3c(C)cc(S(=O)(=O)c4cccc(C(=O)N(C)C)c4)cc23)c1 | 1.19% (inactive) | 3.12% (inactive) | 0.15% (inactive) | 3.01% (inactive) | 0.48% (inactive)
7 | CCCCCCOC(=O)CCC(=O)CN [hexaminolevulinate] | -0.29% (inactive) | 0.97% (inactive) | 1.79% (inactive) | 1.44% (inactive) | 5.39% (inactive)
8 | CCC(CC)Nc1cc(C)nc(Oc2c(C)cc(C)cc2C)c1C | -0.56% (inactive) | 0.65% (inactive) | -1.28% (inactive) | 0.01% (inactive) | -1.59% (inactive)
9 | C[C@H](CCC(=O)O)[C@H]1CC[C@H]2[C@@H]3[C@H](O)C[C@@H]4C[C@H](O)CC[C@]4(C)[C@H]3C[C@H](O)[C@]12C [cholic-acid] | -0.3% (inactive) | 0.75% (inactive) | 0.02% (inactive) | -0.84% (inactive) | 0.54% (inactive)
10 | CCCCC(CC)CCC(CC(C)C)OS(=O)(=O)O (stereo not given) [sodium-tetradecyl-sulfate] | 3.58% (inactive) | 3.18% (inactive) | 2.64% (inactive) | 1.74% (inactive) | 3.12% (inactive)
11 | C=C1/C(=C\C=C2/CCC[C@]3(C)[C@@H]([C@H](C)/C=C/[C@H](C)C(C)(C)O)CC[C@@H]23)C[C@@H](O)C[C@@H]1O [ercalcitriol] | -1.77% (inactive) | 0.83% (inactive) | -0.6% (inactive) | 2.88% (inactive) | 3.34% (inactive)
12 | CCOC(=O)c1ccc(N(C)c2csc(-c3ccccc3)n2)cc1 [neuropathiazol] | -0.18% (inactive) | 1.78% (inactive) | 0.85% (inactive) | 2.12% (inactive) | 2.67% (inactive)
13 | OC1=c2ccccc2=C(NC2CCCCC2)/C1=C\c1ccccc1 | 0.53% (inactive) | 0.22% (inactive) | 0.42% (inactive) | 13.8% (inactive) | 45.5% (active)
14 | Cc1cc(SCc2sc(-c3ccc(C(F)(F)F)c(F)c3)nc2C)ccc1OCC(=O)O | 0.88% (inactive) | 1.12% (inactive) | -2.76% (inactive) | -1.29% (inactive) | -1.19% (inactive)
15 | CCC(=O)c1ccc(OCC(O)CN2CCN(c3ccccc3)CC2)cc1 (stereo not given) [centpropazine] | -4.09% (inactive) | -0.61% (inactive) | -2.65% (inactive) | -0.96% (inactive) | -0.58% (inactive)
16 | C#C[C@]1(O)CC[C@H]2[C@@H]3CCC4=C(CCC(=O)C4)[C@H]3CC[C@@]21C [noretynodrel] | 0.57% (inactive) | 0.96% (inactive) | 1.22% (inactive) | -5.6% (inactive) | 0.57% (inactive)
17 | O=C(O)/C=C(/CC(=O)O)C(=O)O [cis-aconitic-acid] | 0.99% (inactive) | 0.49% (inactive) | -3.45% (inactive) | -2.25% (inactive) | 0.81% (inactive)
18 | Cc1nc(-c2cn3c(n2)-c2ccc(-c4cnn(C(C)(C)C(N)=O)c4)cc2OCC3)n(C(C)C)n1 [taselisib] | 3.71% (inactive) | 1.62% (inactive) | -1.05% (inactive) | -1.92% (inactive) | -8.91% (inactive)
19 | Cc1cncc(CN2CCC(=C3c4ccc(Cl)cc4CCc4cccnc43)CC2)c1 [rupatadine] | -0.79% (inactive) | -0.26% (inactive) | 2.27% (inactive) | 2.5% (inactive) | -9.2% (inactive)

Row | Compound | inhibition of SARS-CoV-2 cytopathic effect (1 nM) | inhibition of SARS-CoV-2 cytopathic effect (8.33 nM) | inhibition of SARS-CoV-2 cytopathic effect (100 nM) | inhibition of SARS-CoV-2 cytopathic effect (833.33 nM) | inhibition of SARS-CoV-2 cytopathic effect (10000 nM)
20 | O=C(c1ccc(F)cc1)C1CCN(CCn2c(=O)[nH]c3ccccc3c2=O)CC1 [ketanserin] | 1.58% (inactive) | -0.51% (inactive) | -0.25% (inactive) | 2% (inactive) | -1.33% (inactive)
21 | CCOC(=O)C1=C(C)NC(=S)NC1c1cccc(O)c1 (stereo not given) [monastrol] | 0.53% (inactive) | -0.07% (inactive) | 1.51% (inactive) | 0.94% (inactive) | -1.39% (inactive)
22 | CC(=O)OCC(=O)NCCCOc1cccc(CN2CCCCC2)c1 [roxatidine-acetate] | -0.88% (inactive) | 2.22% (inactive) | -0.37% (inactive) | 1.86% (inactive) | 2.34% (inactive)
23 | O=C1CC[C@@]2(O)[C@H]3Cc4ccc(O)c5c4[C@@]2(CCN3CC2CC2)[C@H]1O5 | 4.81% (inactive) | 3.83% (inactive) | 1.26% (inactive) | -1.24% (inactive) | 0.01% (inactive)
24 | CCN(CC)CCNc1ccc(CO)c2sc3ccccc3c(=O)c12 [hycanthone] | -3.88% (inactive) | -2.41% (inactive) | -0.96% (inactive) | -2.51% (inactive) | 0.99% (inactive)
25 | Cc1cc2nc3c(=O)[nH]c(=O)nc-3n(C[C@H](O)[C@H](O)[C@H](O)CO)c2cc1C [riboflavin] | -3.6% (inactive) | -1.59% (inactive) | -1.7% (inactive) | 0.03% (inactive) | 0.32% (inactive)
26 | Sc1ncnc2nc[nH]c12 [mercaptopurine] | -0.65% (inactive) | 1.59% (inactive) | 2.14% (inactive) | 1.92% (inactive) | 0.56% (inactive)
27 | CC(C)(C)OC(=O)c1ncn2c1[C@@H]1CCCN1C(=O)c1c(Br)cccc1-2 [bretazenil] | -1.38% (inactive) | -4.36% (inactive) | -1.99% (inactive) | -3.96% (inactive) | -1.07% (inactive)
28 | O=C(O)c1cc(=O)c2ccccc2o1 [chromocarb] | -1.09% (inactive) | -0.13% (inactive) | -0.55% (inactive) | 3.21% (inactive) | -0.51% (inactive)
29 | Cc1nccc2[nH]c(=O)ccc12 [medorinone] | -1.14% (inactive) | -4.65% (inactive) | 1.27% (inactive) | -0.3% (inactive) | -3.87% (inactive)
30 | CCCOc1ccc(C(=O)OCCN(CC)CC)cc1N [proxymetacaine] | 1.69% (inactive) | 1.71% (inactive) | 2.25% (inactive) | 0.25% (inactive) | 2% (inactive)
31 | COc1cc(C)[nH]c(=O)c1CNC(=O)c1c(C)n([C@H](C)C2CCOCC2)c2ccccc12 | -1.12% (inactive) | -1.57% (inactive) | 0.4% (inactive) | -4.34% (inactive) | -4.06% (inactive)
32 | O=C(O)c1cc(C(=O)O)c(C(=O)N(Cc2cccc(Oc3ccccc3)c2)[C@H]2CCCc3ccccc32)cc1C(=O)O | 0.03% (inactive) | -0.1% (inactive) | -1.42% (inactive) | -0.62% (inactive) | 0.42% (inactive)
33 | CC(C)(C)NC(=O)N[C@H](C(=O)N1C[C@H]2[C@@H]([C@H]1C(=O)NC(CC1CCC1)C(=O)C(N)=O)C2(C)C)C(C)(C)C (stereo not given in full) [Boceprevir] | 0.22% (inactive) | 1.1% (inactive) | -0.28% (inactive) | -1.99% (inactive) | -0.53% (inactive)
34 | COc1ccc(CN(CCN(C)C)c2ncccn2)cc1 [thonzylamine] | 0.64% (inactive) | 0.52% (inactive) | 0.24% (inactive) | 3.55% (inactive) | -0.17% (inactive)
35 | NNc1nncc2ccccc12 [hydralazine] | 0.09% (inactive) | 0.28% (inactive) | -1.28% (inactive) | -0.12% (inactive) | 0.87% (inactive)
36 | CC(C)(C)n1nc(-c2cccc3ccccc23)c2c(N)ncnc21 [1-naphthyl-PP1] | 0.05% (inactive) | 1.77% (inactive) | 1.73% (inactive) | 1.24% (inactive) | -4.31% (inactive)
37 | O=C(Nc1cccc2c(=O)cc(-c3nnn[nH]3)oc12)c1ccc(OCCCCc2ccccc2)cc1 [pranlukast] | -0.09% (inactive) | 2.87% (inactive) | 0.47% (inactive) | -3.27% (inactive) | 1.15% (inactive)
38 | O=C(Cn1c(=O)sc2ccc(Cl)cc21)N1CCN(CCO)CC1 [tiaramide] | -2.08% (inactive) | -1.84% (inactive) | -3.6% (inactive) | -1.93% (inactive) | 2.14% (inactive)
